A selection: hits, their analogues and other compounds. The true share with any hit is near 19%.
TDP1 cell CPT = DT40-hTDP1 cell growth loss with CPT | chicken DT40 Tdp1-/-;hTDP1 cells + 20 nM CPT, ATP luminescence, 48 h | Potency, µM (doses to about 46.2 µM), for inactives: at the top dose activity change, negative = growth inhibition, hits mostly inhibitors | 420,000 compounds, 12% hits | AID 686979; further: nearly all actives have a fitted effect of over 55% in size
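Chicken DT40 Tdp1-/- cells complemented with human TDP1, 400 cells/well, exposed to compounds plus 20 nM camptothecin for at least 48 h at 37 C; viability read as ATP content by CellTiter-Glo luminescence.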
VP16 counter = inhibits Gal4-VP16 luciferase reporter, ROR gamma counter-screen; Drosophila S2 Gal4-VP16 UAS-luciferase, luminescence, 20 h; Potency, µM (series often up to 53.6 µM), for the others: at the top dose activity, negative = inhibition, hits mostly inhibitors; 310,000 compounds, 3.5% hits;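 further: Gal4-VP16 expression switched on by copper sulfate through the metallothionein promoter; nearly all actives have a fitted effect of over 50% in size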
RORg inh = inhibitors of mouse ROR gamma transcriptional activity. Potency, µM (titrated, usually from 53.6 µM), without a hit: at the top dose activity change, negative = inhibition, most hits filed as inhibitors. P51450. 310,000 compounds, 5.4% hits. Drosophila S2 Gal4-RORgamma UAS-luciferase reporter, 20 h; further: nearly all actives have a fitted effect of over 60% in size
Target sequence (P51450 whole entry, looked up, the tested form may be a part): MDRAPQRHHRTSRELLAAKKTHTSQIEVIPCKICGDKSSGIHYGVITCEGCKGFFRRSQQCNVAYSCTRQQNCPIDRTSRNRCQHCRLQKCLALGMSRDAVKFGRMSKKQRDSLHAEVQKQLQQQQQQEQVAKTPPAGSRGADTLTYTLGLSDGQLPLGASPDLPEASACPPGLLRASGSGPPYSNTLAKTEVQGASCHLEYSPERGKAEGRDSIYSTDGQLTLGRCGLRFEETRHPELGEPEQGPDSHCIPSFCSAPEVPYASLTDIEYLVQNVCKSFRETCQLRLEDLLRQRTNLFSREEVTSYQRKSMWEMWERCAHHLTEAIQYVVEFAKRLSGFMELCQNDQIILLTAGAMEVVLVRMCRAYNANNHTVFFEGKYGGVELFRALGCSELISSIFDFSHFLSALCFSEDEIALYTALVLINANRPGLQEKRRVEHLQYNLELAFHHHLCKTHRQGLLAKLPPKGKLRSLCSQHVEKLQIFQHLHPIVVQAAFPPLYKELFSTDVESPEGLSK
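Drosophila Schneider cells stably carrying a metallothionein-driven Gal4 DBD–ROR gamma fusion and a UAS-Photinus luciferase reporter were exposed to compound for 1 hr, then induced with copper sulfate (700 uM final) for 20 hr at ambient temperature before luminescence reading.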
TDP1 inh = inhibitors of human tyrosyl-DNA phosphodiesterase TDP1 | 350,000 compounds, 0.28% hits | AID 485290 | Q9NUW8 | Potency, µM (doses to about 130 µM), for inactives: top-dose activity change, negative = inhibition, usual class: inhibitors | recombinant TDP1, AlphaScreen DNA substrate cleavage; further: nearly all actives have a fitted effect of over 40% in size
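AlphaScreen read-out: signal falls as enzyme removes the 3' tyrosine-FITC from a 5'-biotinylated DNA oligo (15 nM, 5 min, RT). Enzyme was E. coli-made recombinant Tdp1 at 1 nM, exposed to compound for 15 min beforehand; beads 10 ug/ml, 10 min.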
DT40 TDP1 no CPT = qHTS for Inhibitors of human tyrosyl-DNA phosphodiesterase 1 (TDP1): qHTS in cells in absence of CPT. DT40 Tdp1-/- hTDP1 cells, no CPT, ATP luminescence, 48 h. Potency, µM (series often up to 46.2 µM), for inactives: at the top dose activity change, negative = growth inhibition, most hits filed as inhibitors. 420,000 compounds, 15% hits. AID 686978, 2013; further: nearly all actives have a fitted effect of over 55% in size
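Compound effects on proliferation are scored in DT40 Tdp1-/-;hTDP1 cells in the absence of CPT. ATP levels (CellTiter-Glo luminescence) are recorded after a ≥48 hr, 37 °C incubation.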
An asterisk follows results filed as active; ? = inconclusive; . = no result shown; [ ] = dose if it differs, or a comment. The call rests on the fitted dose curve; in most records, active means well fitted curve in the direction sought with a large enough effect; inconclusive means small, poorly fitted or top-dose-only effect, or another doubt; inactive means no such curve, though single readings can be large; an effect the other way counts as inactive or inconclusive. On the % scale 0 is the no-effect control and ±100 the full control effect; potency means the concentration at half of the fitted maximal effect.

SMILES	TDP1 cell CPT	VP16 counter	RORg inh	TDP1 inh	DT40 TDP1 no CPT
COc1cc(NC(=O)C2CCCN(S(=O)(=O)c3ccc4c(c3)oc(=O)n4C)C2)c(C(=O)O)cc1OC (configuration not stated)	1.5%	.	.	-1.3%	-3.1%
c1ccc2c(c1)[nH]c1c(N3CCN(C4CCCCC4)CC3)ncnc12	?	-4.8%	1.1%	-1.0%	14.6µM*
C=C(Br)CN1[C@@H](Cc2ccccc2)[C@H](O)[C@@]23C=C[C@@H](C[C@@H]2S1(=O)=O)O3	?	.	.	1.2%	?
O=C(/C=C/c1cccs1)Nc1ccc(N2CCOCC2)c(S(=O)(=O)Nc2cc(Cl)ccc2Cl)c1	?	-11.3%	37.3%	2.5%	23.1µM*
CCOC(=O)c1c(-c2ccc(C)o2)csc1NC(=S)NC(=O)N(C)C	?	2.24µM*	0.794µM*	9.6%	?
CCOC(=O)c1cc(NC(=O)N(C(C)C)C(C)C)c(C)nc1C	-24.5%	-1.3%	20.3%	-1.0%	-2.9%
COc1cc(NC(=O)c2ccc(-c3c(C)noc3C)c3ccoc23)cc(OC)c1OC	13µM*	.	.	.	8.2µM*
CCN(CC)CCOC(=O)c1ccc(NC(=O)Cn2ncc3c([nH]c4ccc(C)cc43)c2=O)cc1	4.11µM*	.	.	1.1%	3.26µM*
Cc1nc2[nH]c(=O)n(O)c(=O)c2s1	?	.	.	.	25.9µM*
CCc1cc(=O)oc2cc(OCC(=O)N3CCC(C(=O)O)CC3)ccc12	16.6%	-2.9%	21.7%	.	-9.2%
CCOc1cc(C(=O)NC)cc(Br)c1OCc1ccccc1	?	-4.5%	40.1%	3.5%	?
Cc1ccccc1CNC(=O)C1CCN(c2nn3cc(-c4ccc(F)cc4)nc3s2)CC1	-18.6%	.	.	5.0%	-13.9%
COc1cccc(CCNC(=O)c2c(O)nc3ccccn3c2=O)c1	23.1µM*	.	.	0.0%	20.6µM*
COC(=O)/C=C1/S/C(=N/N=C/c2ccco2)NC1=O	2.9%	?	14.1µM*	2.7%	-4.2%
CCOc1ccc(-c2c(C)nn3c(C)c(C(=O)NCc4cccc(OC)c4)cnc23)cc1OCC	9.2µM*	.	.	1.9%	?
COc1ccccc1C1(CC(=O)N2CCCCC2)CCOC(C(C)C)C1 (configuration not stated)	23.1µM*	-11.0%	21.6%	3.0%	23.1µM*
Cc1ccc(CSc2nnc(CCCCCNC(=O)OC(C)(C)C)o2)cc1	23.1µM*	-6.1%	?	.	18.4µM*
CCc1c(C)nc2cc(-c3ccc(OC)cc3)[nH]n2c1=O	20.6µM*	18.5%	-25.3%	3.2%	14.6µM*
COc1ccc(/C=N/OC(=O)Nc2ccccc2OC)cc1	1.46µM*	-10.4%	-17.1%	-5.1%	1.64µM*
Cc1cc(SCC(=O)Nc2ccccc2C)nc(C)n1	4.6%	-2.3%	-20.6%	1.0%	1.0%
Cn1c(NCCO)nc2c1c(=O)n(Cc1ccccc1Cl)c(=O)n2C	-25.2%	.	.	3.2%	-0.4%
Cc1cccc(/C=N/N(CCO)C2=NS(=O)(=O)c3ccccc32)c1	?	-2.9%	22.7%	6.0%	?
CCn1c2ccccc2c2cc(NC(=O)c3cccc([N+](=O)[O-])c3C)ccc21	?	-9.9%	24.5%	1.8%	14.6µM*
CN(C(=O)c1cc(S(=O)(=O)N2CCc3ccccc32)cn1C)C1CCCCC1	20.6µM*	-1.6%	?	.	18.4µM*
CC1CCN(C(=S)c2ccc(N(C)C)cc2)CC1	-1.7%	-25.9%	12.6µM*	4.9%	-23.1%
SMILES	TDP1 cell CPT	VP16 counter	RORg inh	TDP1 inh	DT40 TDP1 no CPT
O=C(CN(c1ccccc1)S(=O)(=O)c1ccc(Cl)cc1)Nc1cccnc1	2.1%	-0.8%	13.7%	.	-17.9%
O=C(Nc1ccc(N2CCN(C(=O)c3ccco3)CC2)cc1)c1ccc([N+](=O)[O-])cc1Cl	?	-10.5%	0.7%	4.6%	20.6µM*
CCN(Cc1nc2ccccc2n1C)c1ccccc1	-27.4%	?	?	.	?
O=C(c1cn(Cc2ccccc2)nc1-c1ccc(Cl)cc1)N1CCN(c2ccccn2)CC1	?	.	.	3.1%	?
O=S(=O)(Nc1ccc2c(c1)nc1n2CCN(Cc2ccccc2)C1)c1ccc(Cl)cc1	18.4µM*	-21.9%	?	8.3%	14.6µM*
CCOc1ccccc1C(=O)Nc1nnc(Cc2ccc(OC)c(OC)c2)s1	-29.7%	6.5%	44.4%	.	?
Cc1ccc(C(=O)COC(=O)CCC(=O)Nc2ccccc2Cl)cc1[N+](=O)[O-]	-3.8%	6.2%	0.2%	11.0%	-5.0%
CCCC(=O)Nc1cccc(NC(=O)c2ccc(C)c([N+](=O)[O-])c2)c1	?	13.0%	29.0%	5.2%	?
CC(=O)OCCc1c(C)nc2nc[nH]n2c1=O	-2.5%	5.4%	-21.9%	2.3%	-0.3%
CC(C)(C)OC(=O)NCCc1nnc(SCc2ccc(Cl)cc2)o1	-0.1%	-1.6%	7.8%	4.0%	-26.2%
COC(=O)C1=C(C(=O)OC)[C@]2([C@@H]3C/C=C\CN[C@@H](Cc4ccccc4)C(=O)N3Cc3ccccc3)C=C[C@H]1O2	25.1µM*	.	.	.	?
Cc1ccc(NC(=O)c2ccc(CN3CCc4ccccc4C3)cc2)cc1	1.4%	-4.0%	16.0%	7.1%	-3.0%
COc1cccc(Nc2ncnc3c2cnn3C)c1	-24.9%	24.2%	26.9%	7.4%	-10.0%
CC(=NCCc1c(C)[nH]c2ccc(C)cc12)C1=C(O)CC(c2ccccc2)CC1=O (configuration not stated)	1.16µM*	1.1%	37.2%	8.2%	1.64µM*
CC1=C(C(=O)Nc2ccccc2)C(c2ccc(C)o2)n2ncnc2N1 (configuration not stated)	5.9%	1.6%	-7.5%	3.0%	-13.7%
COC(=O)C1=C(C)N(Cc2ccccc2)C(=O)/C1=C\c1ccco1	?	19.9%	54.9%	10.7%	18.4µM*
CC1(C)CC(=O)C(C2C3=C(CC(C)(C)CC3=O)Oc3c(Br)cc(Br)cc32)=C(O)C1 (configuration not stated)	?	?	?	.	18.4µM*
CC(C)=CC/C=C1\CCC(C(=O)O)C(C(=O)O)C1 (configuration not stated)	?	-1.2%	2.4%	6.8%	0.0291µM*
C=CCn1c(=O)[nH]c2cc(C(=O)N3CCN(c4cc(C)ccc4C)CC3)ccc2c1=O	?	?	-40.8%	5.9%	?
O=C1CN(C(=O)c2ccccc2Cl)c2ccccc2N1	3.9%	-2.7%	4.5%[1.91 µM]	.	?
Clc1ccc(-c2csc(N3CCCCCC3)n2)cc1	-8.1%	-6.5%	41.7%	0.8%	-11.6%

Compound activity deposited in PubChem by National Center for Advancing Translational Sciences (NCATS).
